According to PubChem BioAssay AID1159580 (chemical genetic matrix, 2015):
“And” between values parts separate entries of the source, which are not always exact repeats. Identical values can stand only once. Among all 5,500 compounds or so, about 2,000 (36%) were called active. Another 18% or so got no clear call; they are omitted. Cut-off read from the data, not from the text of the source: active = normalized growth mostly below about 0.91 (no sharp cut-off); inconclusive = no clear call, values can overlap the other calls; inactive = mostly above about 0.92. The list shows a part of the results.

Assay: chemical genetic growth profiling, strain panel (AID 1159580);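 note: tested at 20 µM; growth read once vehicle control cultures reached saturation at 30 °C; 1 = growth at the plate median or of vehicle wells; lower values mean less growth of the strain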
Conditions: S. cerevisiae deletion strains, growth OD
[1] = locus YDL101C, strain DUN1, hits give low values
[2] = locus YHR030C, strain SLT2, hits give low values
[3] = locus YHR079C, strain IRE1, hits give low values
[4] = locus YJL095W, strain BCK1, hits give low values
[5] = locus YJR066W, strain TOR1, hits give low values
[6] = locus YLR113W, strain HOG1, hits give low values
[7] = locus YNL183C, strain NPR1, hits give low values
[8] = locus YOR061W, strain CKA2, hits give low values
[9] = locus YOR231W, strain MKK1, hits give low values
[10] = locus YPL256C, strain CLN2, hits give low values

Measured: normalized growth

O=C(Nc1ccc(F)c(Cl)c1)c1ccccc1O
inactive: locus YAR019C, strain CDC15, hits give low values 0.9 | locus YBR136W, strain MEC1, hits give low values 0.899 | locus YBR160W, strain CDC28, hits give low values 0.899 | locus YDL028C, strain MPS1, hits give low values 0.897 | [1] 0.951 | locus YDL214C, strain PRR2, hits give low values 0.83 | locus YDR054C, strain cdc34, hits give low values 0.885 | locus YDR477W, strain SNF1, hits give low values 0.834 | locus YER123W, strain YCK3, hits give low values 0.76 | locus YER133W, strain GLC7, hits give low values 0.862 | locus YFL029C, strain CAK1, hits give low values 0.884 | locus YFR019W, strain FAB1, hits give low values 0.904 | locus YGR040W, strain KSS1, hits give low values 0.819 | locus YGR052W, strain FMP48, hits give low values 0.8 | locus YGR092W, strain DBF2, hits give low values 0.519 | [3] 0.632 | locus YHR082C, strain KSP1, hits give low values 0.76 | locus YHR205W, strain SCH9, hits give low values 0.747 | locus YIL147C, strain SLN1, hits give low values 0.895 | [4] 0.676 | locus YJL128C, strain PBS2, hits give low values 0.846 | locus YJL157C, strain FAR1, hits give low values 0.803 | locus YJR066W, strain TOR1 (second series), hits give low values 0.882 | [5] 0.745 | locus YKL048C, strain ELM1, hits give low values 0.893 | locus YKL067W, strain YNK1, hits give low values 0.825 | locus YKL101W, strain HSL1, hits give low values 0.807 | locus YKL203C, strain TOR2, hits give low values 0.863 | locus YLR133W, strain CKI1, hits give low values 0.762 | locus YLR403W, strain SFP1, hits give low values 0.743 | locus YML070W, strain DAK1, hits give low values 0.777 | locus YMR001C, strain CDC5, hits give low values 0.891 | locus YMR205C, strain PFK2 (second series), hits give low values 0.769 | locus YMR277W, strain FCP1, hits give low values 0.9 | locus YNL020C, strain ARK1, hits give low values 0.745 | locus YNL161W, strain CBK1, hits give low values 0.904 | [7] 0.759 | locus YNL207W, strain RIO2, hits give low values 0.893 | locus YNL222W, strain SSU72, hits give low values 0.906 | locus YNL307C, strain MCK1 (second series), hits give low values 0.833 | locus YOL078W, strain AVO1, hits give low values 0.897 | locus YOL136C, strain PFK27, hits give low values 0.846 | [8] 0.842 | locus YOR119C, strain RIO1, hits give low values 0.936 | [9] 0.829 | locus YOR329C, strain SCD5, hits give low values 0.913 | locus YPL031C, strain PHO85, hits give low values 0.796 | locus YPL153C, strain RAD53, hits give low values 0.799 | locus YPL204W, strain HRR25, hits give low values 0.797 | locus YPR106W, strain ISR1, hits give low values 0.911 | locus YPR111W, strain DBF20, hits give low values 0.887 | strain NNK1, hits give low values 0.899 | strain TSCII, hits give low values 0.892
active: locus YBL105C, strain PKC1, hits give low values 0.897 | locus YBR135W, strain CKS1, hits give low values 0.888 | locus YDL017W, strain CDC7, hits give low values 0.895 | locus YDL108W, strain KIN28, hits give low values 0.896 | locus YDL132W, strain cdc53, hits give low values 0.879 | locus YDR052C, strain DBF4, hits give low values 0.884 | locus YDR226W, strain ADK1, hits give low values 0.877 | locus YFL009W, strain cdc4, hits give low values 0.888 | locus YFR003C, strain YPI1, hits give low values 0.897 | locus YFR028C, strain CDC14, hits give low values 0.884 | [2] 0.768 | locus YJR016C, strain ILV3, hits give low values 0.895 | locus YKL193C, strain SDS22, hits give low values 0.885 | [6] 0.669 | locus YNL006W, strain LST8, hits give low values 0.893 | locus YPL209C, strain IPL1, hits give low values 0.895 | [10] 0.756 | locus YPR025C, strain CCL1, hits give low values 0.894

O=C(Nc1ccccc1)c1ccccc1O
inactive: locus YBR229C, strain ROT2, hits give low values 1.01 | locus YCL029C, strain bik1, hits give low values 0.953 | locus YDL035C, strain GPR1, hits give low values 0.954 | locus YDL074C, strain BRE1, hits give low values 0.904 | [1] 0.956 | locus YDL185W, strain tfp1, hits give low values 0.927 | locus YDL192W, strain arf1, hits give low values 0.941 | locus YDR101C, strain arx1, hits give low values 0.953 | locus YDR162C, strain NBP2, hits give low values 0.963 | locus YDR318W, strain mcm21, hits give low values 0.981 | locus YDR388W, hits give low values 0.988 | locus YDR502C, strain sam2, hits give low values 0.939 | locus YEL061C, strain CIN8, hits give low values 0.995 | locus YER110C, hits give low values 0.962 | locus YER155C, strain BEM2, hits give low values 0.98 | locus YER167W, strain BCK2, hits give low values 0.982 | locus YGL078C, strain dbp3, hits give low values 0.943 | locus YGL086W, strain mad1, hits give low values 0.966 | locus YGL248W, strain PDE1, hits give low values 0.981 | locus YGR078C, strain PAC10, hits give low values 0.94 | locus YGR135W, strain pre9, hits give low values 0.944 | locus YGR229C, strain SMI1, hits give low values 0.909 | locus YGR252W, strain gcn5, hits give low values 0.847 | [2] 0.992 and 0.935 | locus YHR079C, strain IRE1 (second series), hits give low values 0.979 | [3] 0.921 | locus YHR094C, strain hxt1, hits give low values 0.989 | locus YHR129C, strain ARP1, hits give low values 0.991 | locus YHR200W, strain rpn10, hits give low values 0.963 | locus YIL066C, strain RNR3, hits give low values 0.986 | locus YIL073C, strain SPO22, hits give low values 0.874 | locus YIL125W, strain kgd1, hits give low values 0.984 | locus YIR030C, strain dcg1, hits give low values 0.976 | [4] 0.929 and 0.932 | locus YJL134W, strain LCB3, hits give low values 0.987 | locus YJL168C, strain set2, hits give low values 0.992 | locus YJL187C, strain SWE1 (second series), hits give low values 0.941 | locus YJR043C, strain POL32, hits give low values 0.924 | [5] 0.901 | locus YKL009W, strain mrt4, hits give low values 0.891 | locus YKL068W, hits give low values 0.964 | locus YKL085W, strain MDH1 (second series), hits give low values 0.98 | locus YKL085W, strain MDH1, hits give low values 0.98 | locus YLR039C, strain RIC1, hits give low values 0.949 | locus YLR058C, strain SHM2, hits give low values 0.99 | locus YLR102C, strain apc9, hits give low values 0.976 | locus YLR262C, strain YPT6, hits give low values 0.945 | locus YLR268W, strain sec22, hits give low values 0.916 | locus YLR330W, strain CHS5, hits give low values 0.983 | locus YLR342W, strain FKS1 (second series), hits give low values 0.968 | locus YLR371W, strain rom2, hits give low values 0.964 | locus YLR418C, strain cdc73, hits give low values 0.934 | locus YML016C, strain PPZ1, hits give low values 1 | locus YML032C, strain rad52, hits give low values 0.98 | locus YML124C, strain tub3, hits give low values 0.988 | locus YMR078C, strain ctf18, hits give low values 0.956 | locus YMR223W, strain ubp8, hits give low values 0.941 | locus YMR307W, strain GAS1, hits give low values 0.986 | locus YNL067W, strain RPL9B, hits give low values 0.9 | locus YNL153C, strain GIM3, hits give low values 0.94 | [7] 0.885 | locus YNL233W, strain BNI4, hits give low values 0.945 | locus YNL250W, strain rad50, hits give low values 0.952 | locus YNL271C, strain bni1, hits give low values 0.959 | locus YNL298W, strain CLA4, hits give low values 0.971 | locus YNL307C, strain MCK1, hits give low values 0.974 | locus YNR052C, strain pop2, hits give low values 0.978 | locus YOL012C, strain htz1 1.23 | locus YOL147C, strain pex11, hits give low values 0.987 | [8] 0.997 | locus YOR069W, strain VPS5, hits give low values 0.995 | locus YOR136W, strain idh2, hits give low values 0.983 | locus YOR144C, strain elg1, hits give low values 0.994 | [9] 0.929 | locus YOR316C, strain cot1, hits give low values 0.989 | locus YPL055C, strain LGE1, hits give low values 0.921 | locus YPL241C, strain CIN2, hits give low values 0.994 | [10] 0.901 | locus YPR119W, strain clb2, hits give low values 0.98 | locus YPR141C, strain kar3, hits give low values 0.969 | locus YPR163C, strain tif3, hits give low values 0.982 | locus YPR167C, strain met16, hits give low values 0.966 | strain wtn01, hits give low values 0.907
active: locus YBR021W, strain FUR4, hits give low values 1.18 [resistant] | locus YKR001C, strain vps1, hits give low values 0.897 | [6] 0.791 | locus YOR184W, strain ser1, hits give low values 0.861
